Data on 96 compounds can be found in PubChem BioAssay AID588726 (The Scripps Research Institute Molecular Screening Center, 2011).

Hit rate of the full screen: of about 360,000 compounds, about 8,200 (2.3%) were called active. No stated cut-off is given here; in the data, active means inhibition above about 27%; inactive means the rest. What follows is part of a selection rich in actives, with near analogues and random picks from the rest.

Sequence of Fructose-bisphosphate aldolase (Mycobacterium tuberculosis (strain ATCC 25618 / H37Rv)) (P9WQA3 whole entry, looked up): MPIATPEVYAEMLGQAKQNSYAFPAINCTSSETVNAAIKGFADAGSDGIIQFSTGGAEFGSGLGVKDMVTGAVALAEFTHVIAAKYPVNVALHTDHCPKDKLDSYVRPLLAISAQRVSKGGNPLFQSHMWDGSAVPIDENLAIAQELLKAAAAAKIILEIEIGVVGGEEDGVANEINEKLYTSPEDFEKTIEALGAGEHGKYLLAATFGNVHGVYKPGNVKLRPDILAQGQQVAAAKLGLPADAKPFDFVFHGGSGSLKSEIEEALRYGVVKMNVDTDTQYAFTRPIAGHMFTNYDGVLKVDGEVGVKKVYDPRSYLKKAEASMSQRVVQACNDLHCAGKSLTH

The assay addresses Fructose-bisphosphate aldolase (Mycobacterium tuberculosis (strain ATCC 25618 / H37Rv)) (UniProt P9WQA3). The experiment in a line: Mtb FBA enzyme inhibitors, primary screen, biochemical, fluorescence, strain H37Rv (AID 588726).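 Further: 0% = vehicle and 100% = reference inhibitor.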 The settings on record: purified M. tuberculosis FBA, fluorescence read-out, at 1 µM, active compounds read high.
For the compound `CCCCCCCCCCCCN1[C@@H](CC(C)=O)c2cc(F)cc(F)c2S1(=O)=O`, the inhibition is -2.16% (inactive).

For the compound `Cn1c(=O)c2cc(NC(=O)NCCc3cccs3)ccc2n1Cc1cccc(C(F)(F)F)c1`, the inhibition was 141% (active).

As to `O=C(CSc1nnc(-c2ccncc2)n1C1CCCCC1)Nc1ccccc1`, the inhibition is -1.22% (inactive).

`O=C1NC(c2ccccc2)Oc2ccccc21` (stereo unspecified): the inhibition was 6.04% (inactive).

On to `O=S(=O)(c1ccc(Cl)cc1)c1nc(-c2ccccc2F)oc1NCCN1CCOCC1`, for which the inhibition is -1.99% (inactive).

Consider `C/C(N)=C(/C#N)C(=O)COC(=O)c1cc(-c2ccc(C)cc2)nc2ccccc12`, for which the inhibition is 0.39% (inactive).

Consider `COc1ccc(-c2nc3ccccc3n2CCC(C)C)cc1OC`, for which the inhibition was 5.55% (inactive).

For `O=C(O)c1[nH]c2ccccc2c1C(c1cccc(O)c1)c1c(C(=O)O)[nH]c2ccccc12`, the inhibition is 0.61% (inactive).

`Cc1ccc(-c2nc(COC(=O)c3c(C)noc3C)cs2)cc1`: the inhibition is 1.63% (inactive).

Turning to `N#CCc1ccc(NC(=O)c2ccccc2C(=O)Nc2ccc(CC#N)cc2)cc1`, the inhibition was 1.02% (inactive).

Regarding `Cc1ccc(-c2nn(-c3ccccc3)cc2/C=C/C(=O)Nc2cccc(S(N)(=O)=O)c2)cc1`, the inhibition was 2.47% (inactive).

On to `CC1(C)C2CC[C@]3(C)C(CC=C4[C@@H]5C[C@@](C)(CO)CC[C@]5(C(=O)O)CC[C@]43C)[C@@]2(C)CC[C@@H]1O` (stereo partly specified), for which the inhibition is 0.29% (inactive).

For `C=CCO/N=C/C1=C(O)C(C(=O)OC)C(C)(C)CC1=O` (stereo unspecified), the inhibition is 0.55% (inactive).

`Cc1ccc(C)c(-n2cc(CN3CCN(C(=O)c4ncn[nH]4)CC3)c(-c3ccccc3)n2)c1`: the inhibition is -1.74% (inactive).

As to `COC(=O)c1sc(-c2ccc(C(C)(C)C)cc2)cc1NC(=O)/C=C/C(=O)O`, the inhibition was 1.9% (inactive).

For the compound `CN(C(=O)CSc1nnc(-c2c[nH]c3ccccc23)o1)C1CCS(=O)(=O)C1` (stereo unspecified), the inhibition was 0.37% (inactive).

`CCC(=O)Nc1ccccc1C(=O)N1CCN(Cc2ccccc2)CC1`: the inhibition is 1.09% (inactive).

Consider `Cc1cc(C(=O)NC2CCN(Cc3ccccc3)CC2)n[nH]1`, for which the inhibition was 0.08% (inactive).

As for `CC(C)Cc1nnc(N)s1`, the inhibition is 0.9% (inactive).

On to `CCCCn1c(N)c(N(CCOC)C(=O)CSCC(=O)Nc2cccc(C)c2)c(=O)[nH]c1=O`, for which the inhibition is -1.91% (inactive).

For the compound `Cc1c(C)c2ccc(OCC(=O)N3CCC(C(=O)O)CC3)c(C)c2oc1=O`, the inhibition is 119% (active).

In the case of `Cc1ccccc1Nc1c(-c2ccccc2)nc2ncccn12`, the inhibition is 2.19% (inactive).

For `O=C(Nc1ccc(-c2nnc(-c3ccccc3)o2)cc1)C1CCCO1` (stereo unspecified), the inhibition is 61.2% (active).

With `COCc1cc(=O)[nH]c(-c2ccc(C(F)(F)F)cc2)n1`, the inhibition was 2.51% (inactive).

As to `Cc1cc(=O)oc2c(C)c(OCC(=O)NCCN3CCOCC3)ccc12`, the inhibition is 16% (inactive).

Regarding `COc1ccc(OC)c(NC(=O)CN(Cc2ccc(Cl)cc2)S(C)(=O)=O)c1`, the inhibition was -0.32% (inactive).

As for `OC(Cn1c2ccccc2c2ccccc21)C[n+]1ccccc1` (stereo unspecified), the inhibition is -1.64% (inactive).

As for `CSCC(=O)N1CCCC(C(=O)c2cc(F)ccc2F)C1` (stereo unspecified), the inhibition is -1.12% (inactive).

Consider `COc1ccc2c(c1)c1nc3n(c(=O)c1n2CC(=O)Nc1ccccc1)CCS3`, for which the inhibition was 8.41% (inactive).

Regarding `CCc1ccc(Oc2coc3cc(OC(=O)c4cc5ccccc5oc4=O)ccc3c2=O)cc1`, the inhibition is 13.1% (inactive).

In the case of `CCCCNC(=O)c1ccccc1NC(=O)C1=C(C)OCCS1`, the inhibition was 1.28% (inactive).

Take `COc1ccc(C(=O)OCC(=O)NC(=O)CCSc2ccccc2)cc1`: the inhibition is -0.72% (inactive).

`COc1ccc(CNC(=O)c2cc(=O)c3c(C)cc(C)cc3o2)cc1`: the inhibition was -0.13% (inactive).

On to `CC(C)C1CCN(C(=O)C2CCC(=O)N(C3CCCCCC3)C2)CC1` (stereo unspecified), for which the inhibition was -1.51% (inactive).

Regarding `CN(CCc1ccccn1)C(=O)c1ccc(OC2CCN(Cc3ccccn3)CC2)cc1`, the inhibition is 3.08% (inactive).

Regarding `O=C(NCc1cccc(Cl)c1)C1CCC(=O)N(C2CC2)C1` (stereo unspecified), the inhibition was 1.48% (inactive).

Take `N#CC1=C(N)Oc2[nH]c(=S)[nH]c(=O)c2C12C(=O)Nc1ccccc12` (stereo unspecified): the inhibition is 126% (active).

On to `CC(C)CNC(=O)/C=C/C(=O)O`, for which the inhibition is 10.5% (inactive).

In the case of `COc1ccc(Br)c2c1C(=O)CC2`, the inhibition was 2.69% (inactive).

Regarding `COC(=O)c1ccccc1NC(=O)CN(Cc1ccccc1)S(C)(=O)=O`, the inhibition was 5.21% (inactive).

In the case of `CCN(CC)CCCNC(=O)c1cc(-c2cccc(Cl)c2)on1`, the inhibition was 0% (inactive).

Take `CCc1ccc(Oc2coc3cc(O)ccc3c2=O)cc1`: the inhibition is 70.2% (active).

Turning to `O=C(Cn1nnc(-c2ccc3c(c2)OCO3)n1)NCc1ccco1`, the inhibition is 1.83% (inactive).

For `N#CCCN1CCN(S(=O)(=O)c2ccc(S(=O)(=O)NC3CC3)cc2)CC1`, the inhibition was -0.2% (inactive).

With `CN(CCc1ccccn1)C(=O)CCC1CCCN(Cc2ccccc2OC(F)F)C1` (stereo unspecified), the inhibition was 5.01% (inactive).

With `Cc1ccc(C2CCN(C(=S)Nc3cccc(Cl)c3)C2)cc1` (stereo unspecified), the inhibition is -1.23% (inactive).

As to `O=C(Nc1ccc2c(c1)OCCO2)C1CCCC1`, the inhibition is -2.43% (inactive).

As for `Cc1ccc(/C([O-])=C(/C(=S)NCc2ccco2)[n+]2ccccc2)cc1[N+](=O)[O-]`, the inhibition was 1.54% (inactive).

With `FC(F)(F)c1ccc(-c2cccc3c2C2CC3CCN2Cc2ccccc2)cc1` (stereo unspecified), the inhibition was 4.42% (inactive).

`Cc1ccc(C)c(NS(=O)(=O)c2cc(Br)cnc2N)c1`: the inhibition was 3.42% (inactive).

On to `CCn1c(=O)cc(SCC(=O)NCCC2=CCCCC2)c2ccccc21`, for which the inhibition was 6.21% (inactive).

Take `COc1ccc(-c2coc3c(C(=O)NC(C)C)cccc23)c(C)c1`: the inhibition is -2.36% (inactive).

Regarding `Cc1cccc(CCNC(=O)Cn2ncc3c([nH]c4ccc(C)cc43)c2=O)c1`, the inhibition was 1.24% (inactive).

`Cc1nc(=O)c(-c2ccccc2)c(C)n1-c1ccc(Br)cc1`: the inhibition is 2.14% (inactive).

`COc1ccc(N(C(=O)c2snc(C(N)=O)c2N)C(C(=O)NC2CCCC2)c2ccc(C)o2)c(OC)c1` (stereo unspecified): the inhibition is 2.34% (inactive).

As for `Cc1c(NC(=O)c2cc(-c3ccc(Cl)s3)nc3ccccc23)c(=O)n(-c2ccccc2)n1C`, the inhibition is 13% (inactive).

`COc1ccc(NC(=O)c2sccc2SCC#N)cc1`: the inhibition is 0.88% (inactive).

For `COc1ccc(OCC(=O)N2CCN(C(=O)c3cccs3)CC2)cc1`, the inhibition was 1.53% (inactive).

Regarding `C=CCc1cccc2cc(C(=O)N3CCN(C(=O)OCC)CC3)c(=O)oc12`, the inhibition was 1.44% (inactive).

For `CCN(CC(=O)Nc1cc(Cl)ccc1C)C(=O)CSCc1ccc(C)cc1`, the inhibition was 2.85% (inactive).

On to `CCOC(=O)Cc1ncccc1C(=O)Nc1ccc(OC)cc1`, for which the inhibition is -0.27% (inactive).

For the compound `CCOCCCNC(=O)c1c[nH]c2cc(C)ccc2c1=O`, the inhibition was 4.52% (inactive).

`Cc1ccc(S(=O)(=O)N(C)c2nc3ccccc3n3c(C(C)C)nnc23)cc1`: the inhibition was -0.15% (inactive).

As to `COc1cccc2cc(S(=O)(=O)c3ccc(C)cc3)/c(=N/NS(=O)(=O)c3ccc(C)cc3)oc12`, the inhibition was -1.11% (inactive).

Take `CC(C)Cn1cc(-c2cncc3nccn23)cn1`: the inhibition is 142% (active).

In the case of `Cc1noc(C)c1-c1ccc2ncnc(NC(C)c3ccco3)c2c1` (stereo unspecified), the inhibition was 8.84% (inactive).

As to `CCOC(=O)N1CCC(c2cc(=O)n(-c3ccccc3)[nH]2)CC1`, the inhibition was 2.04% (inactive).

In the case of `CC1(C)CC(=O)C=C(c2ccc(COC(=O)c3cc(F)cc(F)c3)cc2)C1=O`, the inhibition is -0.96% (inactive).

In the case of `CCCc1cc(C(=O)N2CCCC(CO)(CCCc3ccccc3)C2)n(C)n1` (stereo unspecified), the inhibition was -1.51% (inactive).

For `CCOC(=O)Cn1c(=O)n(Cc2ccc(OC)cc2)c(=O)c2cccnc21`, the inhibition was 99.3% (active).

As to `N=c1ccn(CC(=O)NC(N)=O)c2ccccc12`, the inhibition is 0% (inactive).

Regarding `CCn1c(SC)nc(O)c(C(c2ccc(OC)c(O)c2)c2c(O)nc(SC)n(CC)c2=O)c1=O`, the inhibition was 0.76% (inactive).

For the compound `Cc1cc(=O)oc2cc(NC(=O)C3CC(=O)N(Cc4ccccc4)C3)ccc12` (stereo unspecified), the inhibition is 68.5% (active).

With `O=C(CN1C(=O)NC2(CCCCC2)C1=O)NCCC1=CCCCC1`, the inhibition was 1.11% (inactive).

Consider `Nn1c(SCC(=O)NC(=O)NC2CCCC2)nnc1-c1ccccc1F`, for which the inhibition was 0.25% (inactive).

With `Cn1nnnc1-c1cc(Cl)cc(Cl)c1`, the inhibition was -1.41% (inactive).

With `Cc1cc(=O)oc2c3c(cc(OCC(=O)NCC(O)c4ccccc4)c12)OC(C)(C)CC3` (stereo unspecified), the inhibition is 49.2% (active).

For `CS(=O)(=O)Nc1ccc(C2=NN(S(C)(=O)=O)C(c3cccs3)C2)cc1` (stereo unspecified), the inhibition is 73.8% (active).

For `C/C(=N/OC(=O)c1ccc(Br)cc1)c1ccc(C)cc1`, the inhibition was 1.15% (inactive).

In the case of `Cc1ccc(C(=O)NNC(=O)CSc2nnc3ccccn23)cc1`, the inhibition is 0.48% (inactive).

`O=C(COc1ccccc1Cl)N1N=C(c2cccs2)CC1c1ccco1` (stereo unspecified): the inhibition was 7.49% (inactive).

For the compound `CC1CN(c2cc(=O)n(Cc3ccc(F)cc3)c(=O)[nH]2)CC(C)O1` (stereo unspecified), the inhibition was -1.34% (inactive).

As to `CS(=O)(=O)N(CC(=O)N1CCOCC1)c1ccc2c3c(cccc13)CC2`, the inhibition is 9.05% (inactive).

With `Cc1ccc(C(=O)OCC(=O)Nc2ccc(Cl)cn2)cc1S(=O)(=O)N1CCOCC1`, the inhibition was -2.24% (inactive).

Take `CC(C)N1C(=S)SC(C)(C)C1n1oc(=O)n(-c2ccc(Cl)c(Cl)c2)c1=O` (stereo unspecified): the inhibition was 1.39% (inactive).

As for `CCOC(=O)c1cc(C)sc1NC(=O)C1CCC1`, the inhibition was 4.25% (inactive).

Turning to `COCCCNC(=O)c1ccc(-c2c(C)noc2C)c2ccoc12`, the inhibition was 1.17% (inactive).

Take `CCCN(CCC)CC(O)COc1ccccc1C(=O)Nc1ccccc1` (stereo unspecified): the inhibition was 0.32% (inactive).

Turning to `N#Cc1cccc(OC(=O)c2ccc3c(=O)n4c(nc3c2)CCC4)c1`, the inhibition is 1.39% (inactive).

For the compound `Cc1ccc2nc(-c3cccnc3)c(NC3CCCC3)n2c1`, the inhibition was 2.23% (inactive).

As for `O=C1c2ccccc2NC(c2ccccc2O)N1NS(=O)(=O)c1ccccc1` (stereo unspecified), the inhibition was 7.05% (inactive).

On to `O=S1(=O)CC/C(=N\Nc2ccc(F)cc2)c2ccsc21`, for which the inhibition is 0.47% (inactive).

Turning to `Cc1cc(C(=O)OCC(=O)Nc2ccc(F)c(F)c2)c(C)o1`, the inhibition was 0.1% (inactive).

Take `CCCCN(CCCC)CC(O)Cn1c2ccccc2c(=O)c2ccccc21` (stereo unspecified): the inhibition was 71.2% (active).

Turning to `C[C@H](O)[C@@H]1C(=O)N2CCc3c([nH]c4ccccc34)[C@@H]2C[C@@H]1N(C)C(=O)Nc1ccc(F)cc1`, the inhibition was 55.9% (active).

As for `Cc1ccsc1C(=O)N[C@@H](C)c1nnc2ccccn12`, the inhibition was 51.8% (active).

As a reminder, the inhibition is the change of the read-out against control, counted positive when it falls.
